Source: PubChem BioAssay (National Center for Advancing Translational Sciences (NCATS))
Pf growth 48h: P. falciparum growth inhibition at 48 hours (one generation); P. falciparum luciferase growth in erythrocytes, 48 h; Potency, µM (top dose mostly 28.7 µM), inactives show at the highest dose activity change, negative = inhibition, actives largely listed as inhibitors; hit rate 5.9% among 310,000; AID 504832; note: % is set by controls: 0 for no effect and ±100 for the full control effect
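Here the parasites carry a stable luciferase gene and grow inside erythrocytes in Albumax-based RPMI medium with compound for one erythrocytic cycle. Activity is scored as loss of luminescent signal.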
AmpC detergent: blocks E. coli AmpC beta-lactamase in detergent assay | P00811 | AID 485294 | hit rate 0.041% among 370,000 | Potency, µM (titrated, usually from 114 µM), for inactives: at the top dose activity change, negative = inhibition, actives largely listed as inhibitors | AmpC hydrolysis of nitrocefin, absorbance 480 nm, 0.01% Triton;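 note: 0% = no-compound wells and -100% = no-enzyme wells; nearly all actives have a fitted effect of over 25% in size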
Target sequence (P00811 whole entry, looked up): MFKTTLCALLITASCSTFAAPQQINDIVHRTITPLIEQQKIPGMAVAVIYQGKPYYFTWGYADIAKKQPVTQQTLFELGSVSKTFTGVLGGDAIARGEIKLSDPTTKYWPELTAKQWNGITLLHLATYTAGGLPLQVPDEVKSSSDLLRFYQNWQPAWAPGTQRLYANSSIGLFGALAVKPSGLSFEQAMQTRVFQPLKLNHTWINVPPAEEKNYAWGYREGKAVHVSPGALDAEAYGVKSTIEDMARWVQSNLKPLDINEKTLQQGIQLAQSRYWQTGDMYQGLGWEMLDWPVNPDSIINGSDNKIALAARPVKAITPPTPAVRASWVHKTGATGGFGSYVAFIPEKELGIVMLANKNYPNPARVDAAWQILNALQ
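20 mM phosphate pH 7.0 + 0.01% (detergent screen) or 0.0001% Triton X-100; 5.3 nM AmpC reagent; cpd preinc 15 min RT; nitrocefin (800 uM stock) to start; A480 q20 s × 4 min; Activity was normalised to no-enzyme and no-compound control wells.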
SARS PLpro yeast: inhibitors of SARS-CoV papain-like protease in yeast | hit rate 0.19% among 330,000 | Potency, µM (top dose mostly 32.9 µM), for the others: at the highest dose activity, positive = growth rescue, hits mostly activators | S. cerevisiae expressing SARS-CoV PLpro, growth rescue; calls by dose curve; note: 0% is about no effect; nearly all actives have a fitted effect of over 55% in size
Pf growth 96h: inhibits malaria parasite growth, 96 h | P. falciparum luciferase reporter growth, 96 h | Potency, µM (series often up to 28.7 µM), inactives show at the top dose activity change, negative = inhibition, usual class: inhibitors | hit rate 6.9% among 320,000 | AID 504834; note: % is set by controls: 0 for no effect and ±100 for the full control effect
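Two parasite generations (96 h, 37 C, 5% CO2) of compound exposure in infected erythrocytes (0.05% parasitemia, 2% hematocrit). Luciferase-reporter P. falciparum; decreased luminescence indicates inhibited growth, aimed at apicoplast-acting delayed death.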
AmpC inh no detg: AmpC beta-lactamase inhibition without detergent | hit rate 0.52% among 330,000 | P00811 | Potency, µM (titrated, usually from 57.1 µM), without a hit: at the highest dose activity change, negative = inhibition, actives largely listed as inhibitors | AmpC nitrocefin hydrolysis, absorbance 480 nm, 0.0001% Triton;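 note: plate controls were no compound for no effect and no enzyme for full effect; nearly all actives have a fitted effect of over 20% in size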
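20 mM phosphate pH 7.0 + 0.01% (detergent screen) or 0.0001% Triton X-100; 5.3 nM AmpC reagent; cpd preinc 15 min RT; nitrocefin (800 uM stock) to start; A480 q20 s × 4 min; Activity was normalised to no-enzyme and no-compound control wells.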
Sm TGR block: blocks Schistosoma mansoni thioredoxin glutathione reductase | hit rate 3% among 360,000 | Q962Y6 | Potency, µM (titrated, usually from 114 µM), without a hit: at the top dose activity change, negative = inhibition, actives largely listed as inhibitors | purified TGR, DTNB reduction, TNB absorbance 405 nm | AID 485364; note: % is set by controls: 0 for no effect and ±100 for the full control effect; nearly all actives have a fitted effect of over 60% in size
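Kinetic colorimetric format: TGR-catalysed, NADPH-driven DTNB reduction monitored via TNB absorbance. Enzyme dispensed at 20 nM; compound exposure 15 min at room temperature before reaction start.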
Starred values were filed as active, the others as inactive; ? = inconclusive; . = no result shown; [ ] = dose if it differs, or a comment. In the library only some 12% were active in any assay of this set; here they are far more common. Unless noted, calls come from the whole dose curve; as a rule, active = well fitted curve in the direction sought with a large enough effect; inconclusive = small, poorly fitted or top-dose-only effect, or another doubt; inactive = no such curve, though single readings can be large; an effect the other way counts as inactive or inconclusive. Potency is the fitted concentration of half-maximal effect.

SMILES | Pf growth 48h | AmpC detergent | SARS PLpro yeast | Pf growth 96h | AmpC inh no detg | Sm TGR block
CC(=O)/C(=N\Nc1ccc(Cl)cc1)Sc1nnc(-c2ccccc2)n1-c1ccccc1 | -22.2% | -5.5% | 24.6% | 14.7µM* | -43.6% | -2.7%
Cn1c(=O)cc(OCC(=O)N2CCN(C3CCCCC3)CC2)c2ccccc21 | 4.5% | ? | -4.9% | 9.6% | 0.891µM* | -3.5%
Cc1ccc(-c2nnc(SCC(=O)Nc3ccc4c(c3)OCCO4)n2N)cc1 | 7.7% | ? | -2.0% | 10.4µM* | -9.9% | 8.1%
COc1ccc(OC)c(NC(=O)C(CC(C)C)NC(=O)C2CCCCC2)c1 (centres undefined) | ? | -0.6% | . | ? | . | 0.0%
CC(C)c1ccc(S(=O)(=O)N2CCN(CC(=O)Nc3ccc(Cl)cc3F)CC2)cc1 | 28.3% | 0.7% | -3.1% | 31.9% | 7.4% | -9.9%
CCc1nc(Sc2nnnn2-c2ccccc2)c2c3c(sc2n1)CCCC3 | 11.7µM* | ? | -12.0% | ? | -16.3% | 5.3%
Cc1ccccc1OCC(=O)Nc1cc(S(=O)(=O)N2CCOCC2)ccc1N1CCCC1 | 10.4µM* | 2.1% | 1.6% | 7.38µM* | 158.2% | -4.4%
O=C1NC(=O)/C(=C/c2cccc([N+](=O)[O-])c2)N1 | ? | 0.8% | -0.2% | ? | -36.4% | -9.0%
Cc1ccc(NC(=O)CCc2nnc3ccc(N4CCC(C)CC4)nn23)nc1 | ? | -11.6% | 0.5% | ? | 80.1% | 7.2%
CC1(C(=O)N2CCC(CC3CC(c4cccc(Br)c4)=NO3)(C(=O)NCC3CCCCC3)CC2)CC1 (centres undefined) | ? | -10.3% | 8.7% | 2.94µM* | 145.5% | -22.9%
Cc1ccc(Cl)cc1N1CCN(C(=O)Cc2c(C(=O)O)c(C)cn2C)CC1 | . | -9.0% | . | . | . | -5.6%
COc1ccc(CCNC(=O)Cn2c(=O)nc(-c3ccccc3F)c3cc(Cl)ccc32)cc1OC | . | 12.8% | . | . | . | 5.0%
O=c1c(Cl)c(N2CCN(S(=O)(=O)c3ccccc3)CC2)cnn1-c1ccccc1 | -0.4% | -12.6% | 13.8% | 165.6% | -3.0% | 0.2%
Cc1cccc(C)c1C(=NCCCN(C)C)c1ccccc1 | 9.28µM* | ? | -12.3% | 4.65µM* | 28.8% | 4.9%
O=C(COC(=O)c1ccccc1C(=O)N1CCN(c2ccccc2)CC1)Nc1ccccc1 | 4.15µM* | -0.2% | -2.9% | -9.2% | 54.9% | 7.4%
CCN(CC)C(=O)CC(c1ccc(OC)cc1)c1c(O)cc(OC)cc1OC (centres undefined) | ? | -3.4% | -1.3% | -14.6% | 16.1% | -7.9%
Oc1ccc2ccccc2c1N=Nc1ccccn1 | ? | -4.9% | -22.1% | 6.57µM* | 28.0% | -7.1%
CCN(CC)S(=O)(=O)c1ccc(C(=O)NCCCN=C2NS(=O)(=O)c3ccccc32)cc1 | ? | -0.4% | 1.1% | 8.28µM* | -13.4% | 0.7%
CCCCN(CC)CCCNC(=O)c1cn(C)c2ccc(S(=O)(=O)N(C)C3CCCCC3)cc2c1=O | ? | -0.8% | -3.7% | 14.7µM* | 8.3% | -8.6%
O=C(C[n+]1cnn(CC(=O)c2ccc(Cl)cc2Cl)c1)c1ccc([N+](=O)[O-])cc1 | 3.7µM* | -6.7% | 16.2% | ? | 2.8% | 6.9%
Cc1nc2ncnn2c(C)c1CCC(=O)N1CCN(c2cccc(Cl)c2)CC1 | . | 14.0% | . | . | . | 6.9%
CCN1CCN(c2ccc([N+](=O)[O-])c(Sc3nc4ccccc4[nH]3)c2)CC1 | ? | 0.8% | -2.1% | 2.62µM* | 55.4% | 0.2%
O=C1/C(=C/c2ccncc2)CCC/C1=C\c1ccncc1 | ? | ? | -34.3% | 49.3% | -25.0% | 11.2µM*
CCN(c1ccc(C)cc1C)S(=O)(=O)c1nnc(NC(=O)c2ccccc2OC)s1 | . | 22.3% | . | . | . | 0.8%
CO[C@]1(NC(=O)[C@H](C(=O)O)c2ccc(O)cc2)C(=O)N2C(C(=O)O)=C(CSc3nnnn3C)CO[C@H]21 | -4.8%[12.8 µM] | . | . | 7.0%[12.8 µM] | . | .
SMILES | Pf growth 48h | AmpC detergent | SARS PLpro yeast | Pf growth 96h | AmpC inh no detg | Sm TGR block
Cc1ccc(-c2nnc(Oc3cccc(C)c3)c3ccccc23)cc1 | 16.4% | -0.5% | -13.7% | 36.2% | -29.3% | -6.8%
O=C(O)CSc1nnc(-c2ccc(Cl)cc2)n1-c1ccccc1 | 37.0% | 0.3% | 11.4% | 9.28µM* | -10.3% | 0.0%
Cc1ccc(C)c(-n2c(CNC(=O)c3ccco3)nnc2SCC(=O)N2CCc3ccccc32)c1 | 8.2% | 5.3% | -1.4% | 13.1µM* | 1.1% | 4.1%
CCOC(=O)Cn1c2c(c(=N)c3ccccc31)CCC2 | ? | -7.5% | 0.2% | 0.37µM* | -18.5% | -2.1%
CCC(=O)N1CCc2cc(Br)cc(S(=O)(=O)CCC(=O)NCc3ccccc3)c21 | . | 7.7% | . | . | . | 1.5%
Cc1cc(S(=O)(=O)NCCCN2CCOCC2)ccc1Br | -15.4% | ? | -0.9% | -27.3% | -12.5% | -1.4%
COc1cccc(CN(C(=O)c2cccc(C)c2)C2CCS(=O)(=O)C2)c1 (centres undefined) | . | 4.5% | . | . | . | 3.1%
CCOC(=O)c1ccc(-n2c(CN3CCC(O)CC3)nc3ccc([N+](=O)[O-])cc3c2=O)cc1 | ? | 1.7% | 1.2% | 87.4% | -31.4% | 12.6µM*
N#Cc1ccc(OCc2nnc(SCC(=O)N3CCCc4ccccc43)n2-c2ccccc2)cc1 | 14.7µM* | -1.7% | 1.8% | 3.29µM* | 80.4% | 0.0%
CNC(=O)CSc1nnc(-c2ccccn2)n1Cc1ccco1 | 12.5% | -2.9% | 0.7% | 5.5% | 1.5% | 1.0%
Cc1ccc(C)c(Cc2c(C)nc3c(C(=O)NCc4ccc5c(c4)OCO5)cnn3c2C)c1 | . | ? | -0.8% | 10.4µM* | -24.4% | -14.2%
Clc1ccccc1OCc1nnc(-c2ccccc2Br)o1 | 40.5% | -7.9% | -14.5% | ? | -23.1% | 5.8%
CCOC(=O)c1ccc(-n2c(CN3CCC(C(N)=O)CC3)nc3ccc([N+](=O)[O-])cc3c2=O)cc1 | ? | ? | -0.6% | ? | 19.0% | 11.2µM*
CCNC(=O)C1CCN(Cc2cc3ccccc3n2Cc2ccc(C)cc2)CC1 | . | -4.6% | . | . | . | -9.3%
COc1ccc(-n2cnnc2SCc2ncc(-c3ccccc3)o2)cc1 | 0.0% | -10.1% | -2.1% | ? | 26.9% | ?
Fc1ccc(C2C3=C(Nc4ncnn42)c2ccccc2OC3c2ccncc2)cc1 (centres undefined) | . | -10.4% | 4.1% | 21.2% | 57.0% | -6.5%
O=C(NC1CCCCC1)C(c1ccc(O)c(O)c1)N(C(=O)Cn1nnc2ccccc21)c1cccc(O)c1 (centres undefined) | -19.4% | -4.8% | 1.3% | 1.1% | -37.3% | -3.7%
CCOCCOC(=O)C1=C(C)NC(=O)NC1c1cc2c(cc1Br)OCO2 (centres undefined) | -27.2% | -9.3% | -13.3% | ? | -9.0% | 0.0%
CCOc1cc(CNc2ccc(N3CCCC3)cc2)cc(Cl)c1OC | 2.94µM* | -7.2% | -0.3% | 5.22µM* | -26.4% | 25.1µM*
